Source: PubChem BioAssay (National Center for Advancing Translational Sciences (NCATS))
This is a sample that favours compounds with a hit; in the whole collection about 21% have one here.
Shiga toxin inh: inhibitors of Shiga toxin in Vero cells. 9.2% of 290,000 active. AID 2315. inhibition, % at 38.7 µM. Vero cells, Shiga toxin protein synthesis inhibition reporter; in the data active = inhibition mostly above about 28%, no sharp cut-off; inactive = mostly below about 43%; note: 0% is about no effect
NS1 inh: inhibitors of influenza NS1 protein function; Potency, µM (top dose mostly 46.1 µM), inactives show at the top dose activity, positive = more growth; 0.4% of 270,000 active; AID 2326; calls by dose curve; note: potency is the fitted concentration of half-maximal effect; actives are rising curves; nearly all actives have a fitted effect of over 50% in size
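OD600 was taken as the measure of yeast growth restored by compound in an NS1-expressing S. cerevisiae strain. Cells had been washed out of glucose medium and diluted 1:100 into galactose -URA medium, pH 6.0.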
Cycloheximide cs: affects cycloheximide protein synthesis inhibition readout, counter-screen | cell reporter, cycloheximide protein synthesis inhibition counterscreen | AID 2314 | 12% of 300,000 active | max response, %; in the data active = max response mostly above about 13%, no sharp cut-off; inactive = mostly below about 14%; note: read at 38.3 µM for the half of the compounds with a filed dose; 0% is about no effect
Pf growth 96h: P. falciparum growth inhibition at 96 hour, primary screen for plastid delayed-death inhibitors; P. falciparum luciferase reporter growth, 96 h; Potency, µM (doses to about 28.7 µM), without a hit: at the highest dose activity change, negative = inhibition, usual class: inhibitors; 6.9% of 320,000 active; AID 504834; note: potency is the fitted concentration of half-maximal effect; % is set by controls: 0 for no effect and ±100 for the full control effect
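Erythrocytes infected with luciferase-expressing P. falciparum were dispensed at 2% hematocrit and 0.05% parasitemia (final), then incubated with compounds 96 hours at 37 C in 5% CO2. Luminescence after detection reagent addition reported growth.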
Pf growth 48h: P. falciparum growth inhibition at 48 hours (one generation); P. falciparum luciferase growth in erythrocytes, 48 h; Potency, µM (highest dose often 28.7 µM), for the others: top-dose activity change, negative = inhibition, most hits filed as inhibitors; 5.9% of 310,000 active; AID 504832; note: potency is the fitted concentration of half-maximal effect; % is set by controls: 0 for no effect and ±100 for the full control effect
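Cell-based growth assay: transgenic P. falciparum expressing firefly luciferase, cultured in red cells within RPMI 1640 containing 0.5% w/v Albumax, 24 mM bicarbonate and gentamycin. A drop in luciferase activity indicates inhibition.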
Active calls of the source: *; ? = inconclusive; . = not tested or not shown; [ ] = another dose, or the depositor's remark. Unless noted, calls come from the whole dose curve; as a rule, active = well fitted inhibition curve with a large enough effect; inconclusive = small, poorly fitted or top-dose-only effect, or another doubt; inactive = no such curve, though single readings can be large or run the other way.

SMILES	Shiga toxin inh	NS1 inh	Cycloheximide cs	Pf growth 96h	Pf growth 48h
Cc1ccccc1OCC(=O)Nc1cccc(C(=O)O)c1	22	5%	26*	-20%	299%
COc1ccc(NC(=O)c2ccc3ncsc3c2)c2ccccc12	17	-6%	4	-20%	?
CC(C)(C)n1cnc2cc(NS(=O)(=O)c3ccccc3)ccc21	24	1%	18*	11%	?
OCCN1CCN(CC(O)COc2ccc(-c3ccccc3)cc2)CC1 (stereo unspecified)	74*	-6%	32*	.	-18%
Nc1c(Cl)ncnc1NCCO	-11	-2%	-6	-15%	6%
CN1CCN(c2ncnc3scc(-c4ccccc4Cl)c23)CC1	-16	11%	-6	5.9µM*	?
Cc1ccc(-c2noc(CN(C(=O)Cc3ccccc3)C(C)C)n2)cc1	30	-68%	-2	.	1%
CCCNC(=O)c1cc(-c2ccc(OC)cc2)on1	70*	-18%	51*	?	166%
O=C(CCc1nnc(CCCCc2ccccc2)o1)N1CCCCC1CCO (stereo unspecified)	-7	-3%	-3	-1%	0%
CCCCOC(=O)Nc1ccc(C)c(Cl)c1	57*	-13%	33*	?	80%
COC(C(=O)N/N=C(\C)CC(=O)Nc1ccc(N(C)C)cc1)c1ccccc1 (stereo unspecified)	-8	-1%	-2	13%	8%
CN(C)C(CNC(=O)c1cccc(S(=O)(=O)NCc2ccccc2)c1)c1ccccc1 (stereo unspecified)	.	.	.	-28%	?
CC(CCc1ccc(O)cc1)N1CCC(Oc2ccc(C(=O)N3CCCC3)cc2)CC1 (stereo unspecified)	-3	-14%	-2	-15%	-17%
C#CCOCCOCCOCCNc1nc(N2CCN(C(=O)CCCCCCCCCCNC(=O)[C@@H](CCSC)n3cc(CCO)nn3)CC2)nc(N2CCN(C(=O)CCCCCCCCCCNC(=O)[C@@H]([C@H](C)O)n3cc(C)nn3)CC2)n1	.	.	.	0.17µM*	0.15µM*
COc1ccccc1C(=O)COC(=O)C1CCN(S(=O)(=O)c2ccc(C)c(C)c2)CC1	.	.	.	17%	8%
CC(C)(CNC(=O)c1cc2c(s1)CCCC2)N1CCOCC1	.	.	.	10%	0%
O=c1cc(CSc2nnc(COc3cccc4ccccc34)o2)c2ccccc2[nH]1	-3	1%	1	12µM*	79%
N#CC1=C2C=CC=CN2CC1=O	111*	5%	30*	141%	155%
Nc1ccc(O)c([N+](=O)[O-])c1	.	.	.	?	11%
OC[C@H]1NC[C@@H](O)[C@@H]1O	.	-1%	.	?	3%
CCOCCCNC(=O)CCCn1nc(C)n2c(cc3sccc32)c1=O	-4	-8%	-3	-12%	.
O=C(Nc1nnc(C2CCCO2)s1)c1ccc(Br)cc1 (stereo unspecified)	26	-6%	20*	127%	.
Cn1cncc1C#Cc1c(C=O)[nH]c2ccccc12	.	.	.	5.2µM*	8.3µM*
CCN1CCN(c2ccc(S(=O)(=O)N3CCOCC3)cc2NC(=O)CCC(C)C)CC1	.	.	.	-6%	?
O=C(c1cnsn1)N1CCC(CO)(Cc2cccc(F)c2)CC1	67*	-5%	54*	?	33%
SMILES	Shiga toxin inh	NS1 inh	Cycloheximide cs	Pf growth 96h	Pf growth 48h
COCCNC(=O)c1ccc2c(=O)n(Cc3ccco3)c(SCC(=O)NC3CCCCC3)nc2c1	-15	1%	-2	?	0%
Cc1cnc(C(=O)Nc2ccccc2-c2nnn(CC(=O)NC3CCCC3)n2)cn1	9	-4%	-4	-9%[5.75 µM]	?
O=C(c1ccco1)N1CCCN(Cc2nc(Cc3ccccc3)no2)CC1	-15	1%	0	4%	-7%
Cc1ccc2[nH]c(=O)c(CN(Cc3ccco3)C(=O)CN3CCCC(C)C3)cc2c1 (stereo unspecified)	9	-3%	2	?	-4%
CC(=O)Nc1ccc2c(c1)CCc1ccccc1-2	97*	-34%	46*	-17%	.
O=C(CCc1nc(-c2ccccc2F)no1)Nc1cccnc1	-30	-12%	1	-22%	14%
O=c1oc2cc(O)ccc2cc1-c1ccccc1	54*	-41%	38*	49%	64%
O=C(O)CCN1C(=O)c2ccc(NC(=O)C(c3ccccc3)c3ccccc3)cc2C1=O	-8	6%	2	3%	-28%
